In PubChem BioAssay (Tox21) one finds Potency data, which are given here for 40 compounds.

Several values for one entry are separate records, joined by “and”; a condition that tells them apart may be missing. Equal values may be shown once. Inconclusive results are not listed. A call without a number means that no potency is given here. Activity calls are given as the source filed them. Calls follow the shape of the dose curve; as a rule, active = well fitted cell-killing curve with a large enough effect in the repeat runs; inconclusive = weak or mixed curves, or effect the other way; inactive = no such curve, though single readings can be large or run the other way.
Potency is read from the fitted curve at half-maximal effect.

A short description of the test: qHTS assay to identify small molecule agonists of the RXR signaling pathway - cell viability counter screen (AID 1159529). Also: nearly all actives have a fitted effect of over 50% in size. To be noted: RXR-alpha-bla HEK293T viability, CellTiter-Glo, 16 h; series mostly up to 76.8 µM. An excerpt:
National Center for Advancing Translational Sciences [NCATS]
NIH Chemical Genomics Center [NCGC]
U.S. Environmental Protection Agency [EPA]
National Institutes of Environmental Health Sciences [NIEHS]
National Toxicology Program [NTP]
U.S. Food and Drug Administration [FDA]
The Retinoid X receptor (RXR), a nuclear hormone receptor expressed in liver, spleen, placenta, epidermis, central nervous system. These receptors are able to form homo and heterodimers with other nuclear receptors and due to this heterodimerizing ability, RXR functions as master regulators producing diverse physiological effects. Three subtypes of RXR exist; alpha, beta and gamma. Retinoid X receptor alpha (RXR-alpha) has potential roles in metabolic signaling pathways, skin alopecia, dermal cysts, cardiac development, insulin sensitization etc. Therefore screening environmental chemicals on RXR-alpha signaling can be used for the studies focused on such therapeutic applications. For quantification of RXR-alpha ligands signaling, GeneBLAzer RXR alpha-UAS-bla HEK 293T (Life Technologies, Carlsbad, CA) cells containing a beta-lactamase reporter-gene under control of Retinoid X receptor-alpha response element were used to screen Tox21 10K library. The cytotoxicity of the Tox21 compound library against the RXR-alpha HEK 293T cell line was tested in parallel by measuring cell viability using CellTiter-Glo assay (Promega Corporation, Madison, WI) in the same wells.
Tox21 Assay Protocol Summary:
RXR-alpha HEK 293T cells were dispensed at 2,000 cells/6 uL of assay medium containing 2% charcoal-stripped FBS using a Multidrop Combi (ThermoFisher Scientific, Waltham, MA) dispenser. The assay was performed in black wall/clear-bottom 1536-well plates (Greiner Bio-One North America Inc. Monroe, NC). Tetraoctyl ammonium bromide was used as a positive control in the cytotoxicity screen. After the assay plates were incubated at 37 C and 5% CO2 for 5 hr, 23 nL of compounds dissolved in DMSO, positive control or DMSO only were transferred to the assay plate by a Pintool station (Kalypsys, San Diego, CA). The assay plates were incubated at 37 C and 5% CO2 for 16 hr. One uL of LiveBLAzer B/G FRET substrate (Life Technologies) was added using a Flying Reagent Dispenser (FRD) (Aurora Discovery, San Diego, CA) and the plates were incubated at room temperature for 2 hr. Fluorescence intensity (405 nm excitation, 460/530 nm emission) was measured using an Envision plate reader (PerkinElmer, Shelton, CT). For cytotoxicity, 4 uL/well of CellTiter-Glo reagent was added into the assay plates using an FRD. After 30 min incubation at room temperature, the luminescence intensity was measured using a ViewLux plate reader (PerkinElmer).
For the compound `Nn1cnnc1`, the Potency result is “inactive”.
`CC(C)N(C(=O)SCC(Cl)=C(Cl)Cl)C(C)C`: the Potency entry is “inactive”.
For the compound `c1cc(OCC2CO2)ccc1Cc1ccc(OCC2CO2)cc1` (stereo not given), the Potency entry is “inactive”.
Turning to `Nc1ccc(-c2ccc(N)c(N)c2)cc1N`, the Potency entry is “inactive”.
On to `CCN(N=O)C(N)=O`, for which the Potency entry is “inactive”.
For `Oc1cc(Cl)ccc1Oc1ccc(Cl)cc1Cl`, the Potency is 17.8 µM (active).
In the case of `CCCCCCOC(=O)c1ccccc1C(=O)OCCCCCC` it was “inactive”; in that of `CCC(=O)O[C@H]1CC[C@H]2[C@@H]3CCC4=CC(=O)CC[C@]4(C)[C@H]3CC[C@]12C`, 49 µM (active); in that of `Oc1cc(Cl)ccc1Cl`, “inactive”.
In the case of `Cc1cc(C)cc(C)c1` it was “inactive”.
For the compound `O=P(O)(O)CCCl`, the Potency result is “inactive”.
For `C#CCOS(=O)OC1CCCCC1Oc1ccc(C(C)(C)C)cc1` (stereo not given), the Potency was 27.6 µM (active) and 43.6 µM (active).
`C#C[C@]1(O)CC[C@H]2[C@@H]3CCC4=CC(=O)CC[C@]4(C)[C@H]3CC[C@@]21C`: the Potency entry was “inactive”.
In the case of `Clc1nc(Cl)nc(Cl)n1`, the Potency result is “inactive”.
With `O=[N+]([O-])c1c(Cl)c(Cl)c(Cl)c(Cl)c1Cl` the entry was “inactive”; with `Cc1c(COC(=O)[C@@H]2[C@H](/C=C(\Cl)C(F)(F)F)C2(C)C)cccc1-c1ccccc1`, “inactive”.
With `C=CCN(CC=C)C(=O)C(Cl)Cl`, the Potency entry is “inactive”.
In the case of `CCOc1cc(C=O)ccc1O`, the Potency result was “inactive”.
In the case of `CNC(=O)N(C)c1nnc(C(C)(C)C)s1` it was “inactive”; in that of `O=[N+]([O-])c1cccc2ccccc12`, “inactive”; in that of `C=CCc1ccc2c(c1)OCO2`, “inactive”.
On to `Cc1ccc(N)c(N)c1`, for which the Potency result was “inactive”.
As for `C=C(C)[C@H]1Cc2c(ccc3c2O[C@@H]2COc4cc(OC)c(OC)cc4[C@@H]2C3=O)O1`, the Potency entry was “inactive”.
With `Cc1ccc(OP(=O)(Oc2ccc(C)cc2)Oc2ccc(C)cc2)cc1`, the Potency result was “inactive”.
Take `Oc1cc(Cl)c(Cl)cc1Cl`: the Potency entry was “inactive”.
In the case of `O=[N+]([O-])c1ccc(O)c([N+](=O)[O-])c1`, the Potency was 12.3 µM (active).
As to `CCCCCCCCOC(=O)c1ccccc1C(=O)OCCCCCCCC`, the Potency entry is “inactive”.
With `N#CC(Br)Br`, the Potency result is “inactive”.
Regarding `c1ccc(P(c2ccccc2)c2ccccc2)cc1`, the Potency result was “inactive”.
Regarding `Nc1cccnc1`, the Potency entry is “inactive”.
In the case of `COP(=O)(OC)OC`, the Potency result was “inactive”.
Regarding `CCC(C)c1ccc(O)cc1` (stereo not given), the Potency result is “inactive”.
As to `CCCCC(CC)COC(=O)c1ccc(C(=O)OCC(CC)CCCC)c(C(=O)OCC(CC)CCCC)c1` (stereo not given), the Potency result is “inactive”.
Turning to `CCN(CC)N=O`, the Potency result is “inactive”.
With `Nc1ccncc1` the entry was “inactive”; with `CC(C)C(=O)OCC(C)(C)C(OC(=O)C(C)C)C(C)C` (stereo not given), “inactive”.
Turning to `CC(C)(C)c1ccccc1O`, the Potency entry was “inactive”.
With `CCC(C)c1cc([N+](=O)[O-])cc([N+](=O)[O-])c1O` (stereo not given) the entry was “inactive”.
Take `c1ccc(NNc2ccccc2)cc1`: the Potency entry was “inactive”.
For the compound `O=C(O)CC[N+](=O)[O-]`, the Potency result is “inactive”.
